Several values for one entry are separate records, joined by “and”; a condition that tells them apart may be missing. Identical values can stand only once. Results filed as inconclusive are left out. Where a structure was tested more than once in an assay, its records may differ in their call. Activity calls are given as the source filed them. Unless noted, the call rests on the fitted dose curve; in most records, active means well fitted curve in the direction sought with a large enough effect in the repeat runs; inconclusive means weak or mixed curves; inactive means no such curve, though single readings can be large; an effect the other way counts as inactive or inconclusive.

The nature of test [1]: qHTS assay to identify small molecule antagonists of the thyroid receptor (TR) signaling pathway - cell viability counter screen (AID 743064). Further: nearly all actives have a fitted effect of over 50% in size. In outline:
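Viability of T3-stimulated (1 nM final) GH3.TRE-Luc cells is measured by CellTiter-Fluor fluorescence after 23.5 h compound exposure at 37 °C plus 30 min reagent incubation.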
A general note: In qHTS, concentration-response curves come from the screen itself.

Test [2] is described as follows: qHTS assay to identify small molecule antagonists of the thyroid receptor (TR) signaling pathway (AID 743065). Further: nearly all actives have a fitted effect of over 55% in size. Further: potency means the concentration at half of the fitted maximal effect. In outline: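 GH3.TRE-Luc rat pituitary cells (two TREs driving luciferase) were dosed with compound, then stimulated with 1 nM T3 (final) for 23.5 h at 37 C. ONE-Glo luminescence was the read-out, with CellTiter-Fluor fluorescence as the cytotoxicity counter-screen.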

Test [3] deals with thyroid hormone receptor (rat, GH3 cells). The test is described as follows: qHTS assay to identify small molecule agonists of the thyroid receptor (TR) signaling pathway (AID 743066; calls by dose curve).
Test [4] deals with Estrogen receptor (Homo sapiens) (UniProt P03372). The test can be described thus: qHTS assay to identify small molecule antagonists of the estrogen receptor alpha (ER-alpha) signaling pathway (AID 743069; active means well fitted curve in the direction sought with a large enough effect in the signal ratio in the repeat runs, not every such curve was filed as active; the % refers to the signal ratio). The essentials: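 In this cell-based reporter format, GripTite HEK293 cells harbouring ER-alpha-UAS-bla were grown overnight with 2% charcoal-stripped FBS, dosed with DMSO-dissolved compounds, then challenged with 17beta-estradiol. After 18 hr at 37C, beta-lactamase activity was detected by FRET fluorescence.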
Sequence of Estrogen receptor (Homo sapiens) (P03372 whole entry, looked up): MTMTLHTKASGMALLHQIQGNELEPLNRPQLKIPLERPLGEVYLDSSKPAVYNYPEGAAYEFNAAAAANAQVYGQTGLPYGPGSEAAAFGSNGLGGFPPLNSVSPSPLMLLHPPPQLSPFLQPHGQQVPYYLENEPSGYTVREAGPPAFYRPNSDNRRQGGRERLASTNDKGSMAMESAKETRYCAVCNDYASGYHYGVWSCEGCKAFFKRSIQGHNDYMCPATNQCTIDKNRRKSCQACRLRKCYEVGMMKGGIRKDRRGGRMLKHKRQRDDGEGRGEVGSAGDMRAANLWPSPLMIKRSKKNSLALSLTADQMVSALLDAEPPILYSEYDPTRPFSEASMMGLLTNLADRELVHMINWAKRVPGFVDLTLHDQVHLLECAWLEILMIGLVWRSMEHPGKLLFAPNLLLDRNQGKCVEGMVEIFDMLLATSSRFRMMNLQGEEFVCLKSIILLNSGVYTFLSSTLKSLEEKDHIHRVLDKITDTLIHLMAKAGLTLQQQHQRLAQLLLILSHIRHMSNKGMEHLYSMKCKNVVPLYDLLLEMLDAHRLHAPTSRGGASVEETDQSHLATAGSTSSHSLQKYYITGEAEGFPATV

The nature of test [5]: qHTS assay to identify small molecule antagonists of the estrogen receptor alpha (ER-alpha) signaling pathway - cell viability counter screen (AID 743074; calls by dose curve; further: nearly all actives have a fitted effect of over 45% in size).
Test [6] addresses Estrogen receptor (Homo sapiens) (UniProt P03372). The test can be described thus: qHTS assay to identify small molecule agonists of the estrogen receptor alpha (ER-alpha) signaling pathway (AID 743075; calls by dose curve).
The target is the same in test [7]. The test is described as follows: qHTS assay to identify small molecule agonists of the estrogen receptor alpha (ER-alpha) signaling pathway using the BG1 cell line (AID 743079). Further: nearly all actives have a fitted effect of over 20% in size. Further: potency means the concentration at half of the fitted maximal effect. The note with it: BG1Luc4E2 cells, ERE-luciferase agonist, 22 h; activation: at 70.3 µM (top of the series) unless noted.
A short description of test [8]: qHTS assay to identify small molecule antagonists of the estrogen receptor alpha (ER-alpha) signaling pathway using the BG1 cell line - cell viability counter screen (AID 743081).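 Further: compound given together with 17beta-estradiol as the ER stimulus; nearly all actives have a fitted effect of over 45% in size.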
A further test addresses Aromatase (Homo sapiens) (UniProt P11511). The test can be described thus: qHTS assay to identify aromatase inhibitors (AID 743083). Further: nearly all actives have a fitted effect of over 55% in size.
Test [9] can be described thus: qHTS assay to identify small molecule antagonists of the estrogen receptor alpha (ER-alpha) signaling pathway using the BG1 cell line (AID 743080; calls by dose curve;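 further: BG1 cells stimulated with 17beta-estradiol alongside compound; nearly all actives have a fitted effect of over 25% in size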). In outline: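 BG1-Luc-4E2 cells (endogenous full-length ER-alpha, stable 4×ERE-luciferase) were starved 5 days in phenol-red-free medium with 10% charcoal-stripped FBS, plated 24 h, then given compound plus 17beta-estradiol for 21.5 h at 37 C; ONE-Glo luminescence read after 30 min.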
On the % scale 0 is the no-effect control and ±100 the full control effect.

Sequence of Aromatase (Homo sapiens) (P11511 whole entry, looked up): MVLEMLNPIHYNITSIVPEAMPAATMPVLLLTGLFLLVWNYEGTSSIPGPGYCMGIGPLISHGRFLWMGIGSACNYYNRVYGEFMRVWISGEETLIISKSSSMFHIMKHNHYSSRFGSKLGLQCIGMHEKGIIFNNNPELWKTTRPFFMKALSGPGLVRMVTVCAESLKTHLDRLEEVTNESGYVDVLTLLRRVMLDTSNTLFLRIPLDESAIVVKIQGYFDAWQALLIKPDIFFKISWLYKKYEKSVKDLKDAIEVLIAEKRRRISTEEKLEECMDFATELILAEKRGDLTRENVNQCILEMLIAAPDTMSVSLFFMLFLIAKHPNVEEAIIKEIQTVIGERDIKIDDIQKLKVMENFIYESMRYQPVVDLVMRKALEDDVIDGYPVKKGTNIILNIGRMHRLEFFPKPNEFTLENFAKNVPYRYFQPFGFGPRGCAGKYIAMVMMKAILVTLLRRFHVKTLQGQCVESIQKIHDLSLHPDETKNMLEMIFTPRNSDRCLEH

Take `OB(O)O`: the Potency entry in test [1], in test [2], in test [3], in test [4], in test [5] and in test [6] was “inactive” in each case. Moreover, the Potency result (in test [7]; in test [8]; in the test with Aromatase (Homo sapiens)) was “inactive” in each case.
`CCOC(=O)c1ccc(O)cc1`: the Potency entry in test [1], in [2], in test [3], in [4], in test [5] and in test [6] was “inactive” each time. Moreover, the Potency entry (in [8]; in the test with Aromatase (Homo sapiens)) was “inactive” in each case. In [7], the Potency is 23.7 µM (active) and 30.6 µM (active).
`COc1c(Cl)ccc(Cl)c1C(=O)O`: the Potency result in [1], in test [2], in test [3], in [4], in test [5] and in test [6] was “inactive” throughout. Besides, the Potency result (in test [7]; in [8]; with Aromatase (Homo sapiens)) was “inactive” in each case.
On to `CCCCCCC(=O)O`, for which the Potency result in test [1], in test [2], in [3], in [4], in test [5] and in test [6] was “inactive” in each case. In addition, the Potency result (in test [7]; in test [8]; with Aromatase (Homo sapiens)) was “inactive” in each case.
Turning to `NC(=O)NC(N)=O`, the Potency entry in test [1], in [2], in test [3], in test [4], in test [5] and in test [6] was “inactive” throughout. For the same compound, the Potency entry (in [7]; in test [8]; with Aromatase (Homo sapiens)) was “inactive” in each case.
In the case of `COC(=O)CCCCC(=O)OC`, the Potency result in [1], in test [2], in [3], in test [4], in [5] and in test [6] was “inactive” each time. The Potency entry (in [7]; in [8]; with Aromatase (Homo sapiens)) was “inactive” each time.
In the case of `O=C(Cl)c1ccc(C(=O)Cl)cc1`, the Potency entry in test [1], in [2], in test [3], in [4], in test [5] and in test [6] was “inactive” in each case. Besides, the Potency result (in [7]; in test [8]; with Aromatase (Homo sapiens)) was “inactive” in each case.
As to `OC1CCCCC1`, the Potency result in [1], in [2], in test [3], in [4], in test [5] and in test [6] was “inactive” each time. Besides, the Potency entry (in test [7]; in test [9]; in test [8]; in the test with Aromatase (Homo sapiens)) was “inactive” in each case.
As for `O=C1C(N(CO)C(=O)NCO)N(CO)C(=O)N1CO` (stereo not drawn), the Potency entry in test [1], in test [2], in [3], in test [4], in [5] and in test [6] was “inactive” each time. The Potency entry (in test [7]; in test [8]; in the test with Aromatase (Homo sapiens)) was “inactive” throughout.
Take `CCCCCCCCCCCC(=O)N(C)CC(=O)O`: the activity change, negative = cytotoxic in test [1] was 15.6% [at 8.44 µM] (inactive). Besides, in test [2], the Potency is 59.2 µM (active). The activity, negative = inhibition in [2] is 7.52% [at 8.44 µM] (inactive); in [4], -5.64% [at 6.71 µM] (inactive). In addition, the Potency entry (in test [3]; in test [5]; in [6]; in test [8]; with Aromatase (Homo sapiens)) was “inactive” throughout. In addition, the activation in test [7] is -3.44% [at 8.47 µM] (inactive).
With `Cc1ccc(C(C)C)cc1`, the Potency entry in [1], in test [2], in test [3], in test [4], in [5] and in test [6] was “inactive” throughout. Further, the Potency entry (in [7]; in test [8]; in the test with Aromatase (Homo sapiens)) was “inactive” throughout.
Regarding `CCCCCCCCC(=O)O`, the Potency entry in test [1], in [2], in [3], in test [4], in [5] and in test [6] was “inactive” each time. Moreover, the Potency entry (in test [7]; in test [8]; in the test with Aromatase (Homo sapiens)) was “inactive” each time.
As for `CC(=O)OC(C)(C)C1CC=C(C)CC1` (stereo not drawn), the Potency result in [1], in [2], in [3], in test [4], in test [5] and in test [6] was “inactive” each time. Also, the Potency result (in test [8]; with Aromatase (Homo sapiens)) was “inactive” in each case. Moreover, in test [7], the Potency entry was “inactive and 54.5 µM (active)”.
For the compound `CC(O)CNCC(C)O` (stereo not drawn), the Potency result in test [1], in test [2], in test [3], in test [4], in [5] and in [6] was “inactive” each time. Moreover, the Potency entry (in test [7]; in test [9]; in test [8]; in the test with Aromatase (Homo sapiens)) was “inactive” throughout.
`CC(=O)OC/C=C(\C)CCC=C(C)C`: the Potency result in [1], in test [2], in [3], in test [4], in test [5] and in test [6] was “inactive” each time. The Potency entry (in test [7]; in test [8]; in the test with Aromatase (Homo sapiens)) was “inactive” throughout.
Turning to `OCC(CO)(CO)CO`, the Potency result in test [1], in test [2], in test [3], in test [4], in test [5] and in test [6] was “inactive” each time. Besides, the Potency entry (in test [7]; in [9]; in [8]; in the test with Aromatase (Homo sapiens)) was “inactive” throughout.
On to `OC[C@H]1O[C@@H](Oc2ccc(O)cc2)[C@H](O)[C@@H](O)[C@@H]1O`, for which the Potency result in test [1], in test [2], in test [3], in test [4], in test [5] and in test [6] was “inactive” throughout. The Potency entry (in test [7]; in test [8]; with Aromatase (Homo sapiens)) was “inactive” each time.
Turning to `O=Cc1ccc(CO)o1`, the Potency entry in test [1], in [2], in test [3], in test [4], in test [5] and in [6] was “inactive” throughout. Besides, the Potency result (in test [7]; in [8]; with Aromatase (Homo sapiens)) was “inactive” in each case.
For the compound `CCc1cccc(O)c1`, the Potency entry in [1], in test [2], in test [3], in [4], in [5] and in test [6] was “inactive” throughout. In addition, the Potency result (in test [7]; in test [8]; with Aromatase (Homo sapiens)) was “inactive” throughout.
`Nc1cccc(C(F)(F)F)c1`: the Potency entry in test [1], in test [2], in test [3], in test [4], in test [5] and in [6] was “inactive” each time. Moreover, the Potency result (in [7]; in [8]; with Aromatase (Homo sapiens)) was “inactive” in each case.
As to `CC(=O)C(C)C`, the Potency entry in test [1], in test [2], in [3], in test [4], in test [5] and in test [6] was “inactive” in each case. The Potency entry (in [7]; in test [9]; in test [8]; in the test with Aromatase (Homo sapiens)) was “inactive” in each case.
As to `CC(C)c1ccc(C(C)C)cc1`, the Potency result in test [1], in test [2], in test [3], in test [4], in test [5] and in test [6] was “inactive” each time. Moreover, the Potency result (in test [7]; in [8]; in the test with Aromatase (Homo sapiens)) was “inactive” in each case.
In the case of `C=CC(=O)NCOCCCC`, the Potency entry in test [1], in test [2], in [3], in [4], in test [5] and in test [6] was “inactive” in each case. For the same compound, the Potency entry (in [7]; in test [9]; in test [8]; with Aromatase (Homo sapiens)) was “inactive” in each case.

For the origin of these results see PubChem BioAssay (Tox21).
